BJeLR viability: BJeLR cell viability loss, primary screen, luminescence, CellTiterGlo ATP; 30,000 compounds, 0.64% hits; AID 2275, 2010; BJeLR fibroblasts viability, 48 h; HRASV12, hTERT and SV40 LT/ST transformed; viability loss activity score, % (test concentration not listed); in the data active means viability loss activity score above about 50%;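 further: higher score means fewer live cells and less ATP luminescence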
A1 inhib: inducers of caspase activity in MEF A1-2A-BIM cells, primary screen, A1 inhibitor project, cell-based, CaspaseGlo luminescence; caspase-Glo luminescence, 3 h; percent of clofoctol signal, DMSO as zero; caspase activation, % (no concentration beside the values); 21,000 compounds, 0.51% hits;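 active means most replicate scores above 10, or exactly half above 10 with mean activity above 10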;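 further: effector caspase 3 and 7 activity cleaving a DEVD luciferin substrate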
An asterisk follows results filed as active; ? = inconclusive; . = not tested or not shown. Shown are actives, neighbours in structure and some others; about 0.89% of the full set was active somewhere.

SMILES | BJeLR viability | A1 inhib
C=CCc1ccc(O[C@@H]2O[C@H](CO)[C@@H](O)[C@H](O)[C@H]2O)c(O[C@@H]2O[C@H](CO)[C@@H](O)[C@H](O)[C@H]2O)c1 | 70.0* | -0.4
CC(=O)NCCSc1nc(-c2cccs2)cc(-c2ccc(F)cc2)c1C#N | -9.2 | 10.5*
CCOC(=O)N1CCN(C(=O)CCN2C(=O)/C(=C/C=C/c3ccccc3)SC2=S)CC1 | 2.0 | .
CCOC(=O)c1cc(-c2ccccc2)sc1NC(=O)CCN1CCN(CC)CC1 | 50.7* | 11.6*
Cc1noc(C)c1S(=O)(=O)NC1CCCCCC1 | -1.3 | .
Cc1nc(Oc2ccc(NC(=O)c3ccccc3)cc2)c2c3c(sc2n1)CCC3 | 8.4 | 28.8*
Cc1cc(C)c(Cn2c(=O)n(NC(=O)c3ccccc3)c(=O)c3sccc32)c(C)c1 | 6.3 | .
C=CCn1c(Sc2ncnc3c2cnn3-c2ccccc2)nnc1-c1ccncc1 | 68.8* | 1.3
COc1ccc(C2C(C(=O)N3CC(C)CC(C)C3)CCC(=O)N2c2ccc(OC)cc2)cc1 (stereo not given) | -5.4 | .
COc1cc(OC)cc(C(=O)N/C(N)=N/c2nc3ccccc3s2)c1 | ? | 4.5
CCC(C)[C@@H](C(=O)NCc1ccc(F)cc1)N1Cc2ccccc2C1=O (stereo not given in full) | 1.7 | .
COC(=O)CC(O)(CCCC(C)(C)O)C(=O)O[C@@H]1C(OC)=C[C@]23CCCN2CCc2cc4c(cc2[C@@H]13)OCO4 (stereo not given in full) | . | 10.2*
Cc1cc(C)cc(NC(=O)c2cc3ccccc3o2)c1 | 4.0 | -4.4
O=C1Nc2ccccc2/C1=C\c1c(Cl)[nH]c2ccccc12 | 27.0 | 1.9
N#CCSc1nc2cc(C(=O)NCc3ccccc3)ccc2c(=O)n1CCc1ccccc1 | 0.6 | 21.7*
O=C(CSc1ccc(F)cc1Cl)C12CC3CC(CC(C3)C1)C2 | -2.6 | 0.5
CC1(C)CC[C@]2(C(=O)O[C@@H]3O[C@H](CO)[C@@H](O)[C@H](O)[C@H]3O)CC[C@]3(C)C(=CCC4[C@@]5(C)CC[C@H](O[C@@H]6O[C@H](C(=O)O)[C@@H](O[C@@H]7O[C@H](CO)[C@@H](O)[C@H](O)[C@H]7O)[C@H](O)[C@H]6O)C(C)(C)C5CC[C@]43C)C2C1 (stereo not given in full) | 1.6 | 0.3
CCCCN1C2=NC3C=CC=CN3C(=O)C2=CC(C(=O)OCC)C1=NC(=O)C(C)(C)C (stereo not given) | -1.1 | .
O=C(O)COCC(=O)Nc1ccc(-n2ccc(C(F)(F)F)n2)cc1 | -2.0 | .
Cc1ccc(-n2nc3c(c2NC(=O)/C=C\c2ccccc2)CSC3)cc1 | -0.5 | .
Cc1cc(NC(=O)Nc2ccccc2)c(C(F)(F)F)o1 | 4.1 | .
C=C1C(=O)O[C@@H]2C=C(C)[C@@H]3CC[C@@](C)(O)[C@@H]3C[C@H]12 | -12.4 | -0.7
Cc1ccccc1NC(=O)CC(C)C | -3.4 | 0.0
c1ccc2[nH]c(-c3nc4ccccc4s3)nc2c1 | 101.4* | -7.0
Cc1c(C(=O)NC(C)C)oc2ccc(S(=O)(=O)N3CCCC3)cc12 | 4.1 | .
SMILES | BJeLR viability | A1 inhib
Cc1cc2ccccc2c(=O)n1CC(=O)N1CCCCC1 | -0.8 | .
COC(=O)CSc1nnc(-c2ccncc2)n1-c1ccc(OC)cc1 | -2.6 | .
O=C(NCc1cccnc1)/C(=C\c1cccc(Oc2ccccc2)c1)S(=O)(=O)c1ccccc1 | 96.1* | 47.0*
Cn1c(=O)cc(OCCCC(=O)NC2CCCCC2)c2ccccc21 | 5.0 | .
Cc1[nH]c2ccccc2c1C(O)c1cccnc1 (stereo not given) | -2.0 | 1.2
C=C1C(=O)O[C@H]2C3=C(C)CCC[C@]3(C)C(=O)C[C@@H]12 | 52.7* | -0.9
O=C(O)C12CC3CC(C1)CC(n1ncc(NCCc4ccccc4)c(Cl)c1=O)(C3)C2 | 1.1 | .
CC(C)(C)n1nc(-c2ccc(Cl)cc2)c2c(N)ncnc21 | 6.8 | 12.9*
C=CCOc1ccccc1OCC(O)CNC(C)C (stereo not given) | 56.3* | -1.1
Cc1nc(-c2ccc(S(=O)(=O)N3CCCc4ccccc43)s2)cs1 | 56.1* | -0.1
CCOC(=O)c1c(C)nsc1Nc1cc(C)ccc1C | 1.7 | 0.1
CC(=O)NS(=O)(=O)c1ccc(NC(=O)COc2ccc(Cl)cc2C)cc1 | -4.1 | .
CC(=O)N[C@H]1[C@H](O[C@H]2CC[C@@]3(C)C(CC[C@]4(C)C3CC=C3[C@@H]5CC(C)(C)CC[C@]5(C(=O)OC5OCC(O)C(O)C5O)C(O)C[C@]34C)C2(C)C)O[C@H](COC2OCC(O)C(OC3OCC(O)C(O)C3O)C2O)[C@@H](O[C@@H]2O[C@@H](C)[C@H](O)[C@@H](O)[C@H]2O[C@@H]2O[C@@H](C)[C@H](O)[C@@H](O)[C@H]2O)[C@@H]1O (stereo not given in full) | 1.3 | 34.8*
C=C1C(=O)O[C@H]2[C@H]1[C@@H](OC(=O)/C(C)=C/C)C(OC(C)=O)/C(C(=O)OC)=C\CC[C@@]1(C)O[C@H]21 (stereo not given in full) | 60.6* | 1.6
COc1ccc(CCNc2nc(SCC(=O)c3ccc(F)cc3)nc3ccccc23)cc1OC | -3.0 | 15.9*
O=C(N1CCOc2ccccc21)n1ccnc1 | 0.9 | 0.2
COc1ccccc1C1CCN(S(=O)(=O)c2ccc(-c3csc(C)n3)s2)CC1 | 5.2 | 0.1
Cc1nc2c(C)cccn2c1C(Nc1ccc(F)cc1)c1ccccc1 (stereo not given) | -4.4 | .
COc1cccc(-c2nc(CS(=O)(=O)CC(=O)NC3CCCC(C)C3C)c(C)o2)c1 (stereo not given) | -2.2 | .
CCn1c2c(c3cc(C4CCCCC4)ccc31)CCCC2=O | 0.2 | 0.5
CCc1ccc(NC(=O)c2cc3cc4ccc(C)cc4nc3o2)cc1 | 14.2 | .
CCOC(=O)c1cc(CC)sc1NC(=S)Nc1ccccc1C(F)(F)F | 0.7 | 1.7
c1ccc2[nH]c(-c3cscn3)nc2c1 | 59.5* | -5.5
COc1cc(NC(=O)CC(C)(C)C)c(OC)cc1Cl | 2.2 | -0.7
COc1ccc(CNC(=O)c2cc(=O)[nH]c3ccc(S(=O)(=O)N4CCCC4)cc23)cc1 | -6.6 | .
SMILES | BJeLR viability | A1 inhib
CC1(C)CC(=O)c2c(SCCOC(=O)c3ccccc3Cl)sc(C#N)c2C1 | -0.8 | -1.0
Cc1ccc2nc(S/C=C/C(=O)c3ccccc3)[nH]c2c1 | 71.8* | 4.8
O=C(/C=C/Sc1ccccn1)c1ccccc1 | 76.0* | 2.2
COc1cc(C2Nc3ccccc3S2)cc(OC)c1OC (stereo not given) | -2.9 | 2.3
CCCCN1C2=NC3C=CC=CN3C(=O)C2=CC(C(=O)OCC)C1=NC(=O)C(C)Oc1ccccc1 (stereo not given) | -1.7 | .
O=C(CCCCCN1C(=O)c2cccc3cccc(c23)C1=O)NO | 113.9* | -0.5
Cc1nc2sccn2c1-c1csc(Nc2ccc(C(=O)O)cc2)n1 | -0.4 | .
Cc1ccc(C(=O)NCC2OCCc3ccccc32)cc1 (stereo not given) | 1.8 | -0.5
Cc1ccc(-c2nsc(SCC(=O)c3ccc(Cl)cc3)n2)cc1 | -0.9 | -0.5
CCCCC[C@H](O)CC(=O)CCc1ccc(O)c(OC)c1 | 3.1 | -0.3
Cc1ccccc1S(=O)Cc1ccc(C(=O)N2CCCC2)o1 (stereo not given) | -1.5 | .
c1ccc(CCNc2nc3ccccc3n3cnnc23)cc1 | -2.6 | .
C=C(C)CC1(NC(C)c2ccccc2)CCCCC1 (stereo not given) | -0.4 | 9.8*
O=C(CCCn1c(=S)[nH]c2c(sc3ccccc32)c1=O)NC1CCCCCC1 | -0.2 | .

Bioassay records from PubChem.
